Survival data for 95 molecules are collected here from PubChem BioAssay AID463173 (ICCB-Longwood Screening Facility, Harvard Medical School, 2010).

Out of some 52,000 compounds screened, about 4,300 (8.3%) were called active. No stated cut-off is given here; in the data, active means survival mostly below about 52% (no sharp cut-off); inactive means mostly above about 56%. The list comes from a sample in which actives are over-represented; it also holds similar structures and randomly drawn compounds.

The test system of this assay is DeltatarO mutant. The assay can be described thus: growth inhibition of S. aureus wild type versus tarO mutant, primary screen, teichoic acid synthesis inhibitors, RN4220, OD600 (AID 463173). The note with it: OD600, 18 h, stronger effect = lower value, screened at 18.75 µg/mL (by protocol).
In the case of `Cc1cc(C)c2c(n1)SCC(=O)N2CC(=O)Nc1c(C)cccc1C`, the survival was 98% (inactive).

For `Cc1c(Cl)cccc1NC(=O)CC(c1ccc(F)cc1)N1Cc2ccccc2C1=O` (stereo not given), the survival is 37% (active).

On to `COc1ccc(N2C(=O)CS(=O)(=O)C23C(=O)N(Cc2c(F)cccc2Cl)c2ccccc23)cc1` (stereo not given), for which the survival is 86% (inactive).

With `CCOc1ccc(CNC(=O)C2CCCN(S(=O)(=O)c3ccc4c(c3)CCCC(=O)N4)C2)cc1` (stereo not given), the survival was 75% (inactive).

Take `O=C(NCc1ccccc1)c1ccccc1C(=O)c1ncc[nH]1`: the survival was 91% (inactive).

Take `CCCSc1nc2sc3c(c2c(=O)n1-c1ccc(C)cc1)CCCC3`: the survival was 8% (active).

As to `COc1ccc(NC(=O)c2ccc(CN3C(=O)CCn4nc(C)cc43)cc2)c(OC)c1`, the survival was 99% (inactive).

For `COc1ccc(Cl)cc1S(=O)(=O)Nc1cccc(-c2ccc(N3CCOCC3)nn2)c1`, the survival is 97% (inactive).

Regarding `CCOc1ccccc1C(=O)Nc1cccc2ccc(C)nc12`, the survival was 68% (inactive).

As for `CC(CNC(=O)CCCn1c(=O)c2cccn2c2cccnc21)c1ccccc1` (stereo not given), the survival is 95% (inactive).

For the molecule `O=C(NC1CCCC1)c1ccc2c(c1)N(Cc1ccccc1F)C(=O)c1ccccc1S2`, the survival was 81% (inactive).

`CCCn1c2ccccc2c2cnn(CC(=O)NCC3CCN(Cc4ccccc4C)CC3)c(=O)c21`: the survival is 55% (inactive).

Turning to `O=C(CCn1cccn1)NCc1ccc(Cl)cc1`, the survival was 73% (inactive).

With `Cc1ccccc1NS(=O)(=O)c1ccc2c(c1)NC(=O)CCS2`, the survival is 64% (inactive).

Take `COCCn1c(C)cc(O)c(C(c2ccccc2)N2CCN(c3ccccc3)CC2)c1=O` (stereo not given): the survival was 49% (inactive).

Consider `Cc1ccc(-n2c(C)nc3c(cnn3-c3ccccc3C)c2=O)cc1F`, for which the survival was 120% (inactive).

`COc1ccc(CNC(=O)C(OC(=O)c2ccc(Cl)nc2)c2ccccn2)cc1` (stereo not given): the survival is 104% (inactive).

Consider `Cc1cc(C)cc(NC(=O)c2sc3nc4n(c(=O)c3c2C)N=C(c2ccccc2)CS4)c1`, for which the survival is 69% (inactive).

`CSc1oc(-c2cccs2)nc1S(=O)(=O)c1ccc(Br)cc1`: the survival is 56% (inactive).

In the case of `CCCCN(Cc1ccco1)C(=O)c1cc2c(s1)-c1c(C)cccc1OC2`, the survival was -2% (active).

Consider `O=C(c1cc2ccccc2oc1=O)N(Cc1ccc2c(c1)OCO2)CC1CCCO1` (stereo not given), for which the survival was 42% (active).

Take `CCc1ccc(C(=O)c2cnc3ccc(F)cc3c2S(=O)(=O)c2ccccc2)cc1`: the survival was 123% (inactive).

`Cc1ccc(NC(=O)CSc2c3c(nc4ccccc24)CCCC3)cc1F`: the survival was 30% (active).

In the case of `CCCN1C(=O)c2ccccc2NC1c1cc(OC)c(OC)c(OC)c1` (stereo not given), the survival is 96% (inactive).

In the case of `CN(C)c1ccc(C(CNC(=O)c2c(F)cccc2Cl)N2CCOCC2)cc1` (stereo not given), the survival is 25% (active).

For `COc1ccc(-c2cc(C(=O)NCc3ccc(C)cc3)c3cc(C(C)C)ccc3n2)cc1`, the survival is 76% (inactive).

For the molecule `CCC(O)c1nc2ccccc2n1Cc1cc(C)ccc1C` (stereo not given), the survival is 86% (inactive).

Regarding `CCNC(=S)N1CCC(C(=O)c2ccc3c(c2)OCCO3)CC1`, the survival was 58% (active).

Consider `CCCCC(=O)Nc1cc(-c2cn3cccnc3n2)ccc1C`, for which the survival is 102% (inactive).

`CCOC(=O)c1cnc2cc(C(F)(F)F)ccc2c1N1CCN(c2cccc(Cl)c2)CC1`: the survival was 84% (inactive).

With `COc1ccc(-c2onc(C)c2C)cc1S(=O)(=O)N1CCc2ccccc21`, the survival was 6% (active).

Turning to `Cc1ccc2c(Sc3ccc(Cl)cc3)c(C(=O)N3CCCCC3)[nH]c2c1`, the survival is 85% (inactive).

As for `Clc1ncnc2sc3c(c12)CCCC3`, the survival was 86% (inactive).

For the molecule `CC(C)(C)c1ccc(C(=O)NNc2ncnc3c2cnn3-c2ccccc2)cc1`, the survival was 115% (inactive).

Regarding `Cc1onc2c1C(=O)CC(C)(C)C2`, the survival is 73% (inactive).

As to `CCSc1nnc(C2CCCN(CC(=O)NC3CCCCC3C)C2)n1CC` (stereo not given), the survival is 74% (inactive).

Turning to `Cc1ccc(C(c2cccc(Br)c2)c2c(C)[nH]c3ccccc23)s1` (stereo not given), the survival was 65% (inactive).

On to `CC(=NCCCn1ccnc1)c1c(C(F)(F)F)[nH]n(-c2nc3ccccc3s2)c1=O`, for which the survival is 120% (inactive).

As to `O=c1c2sc3ccccc3c2n(Cc2cccc(C(F)(F)F)c2)c(=O)n1-c1ccccc1`, the survival is 73% (inactive).

As to `Cc1nc(CC(=O)Nc2cccc(C)c2C)cs1`, the survival is 39% (active).

Regarding `CCOc1ccccc1NC(=O)c1cc2cc3cc(C)ccc3nc2s1`, the survival was 91% (inactive).

On to `COc1ccc(-c2cn3c(n2)sc2cc(C(=O)Nc4ccc(F)cc4Cl)ccc23)cc1`, for which the survival was 61% (inactive).

`Cc1ccc(NC(=O)c2oc3ccc(S(=O)(=O)N(C)C4CCCCC4)cc3c2C)c(C)c1`: the survival was 73% (inactive).

Take `CCC(=O)Nc1ccccc1-c1nc2ccccc2n(C(C)C(=O)Nc2ccc(OC)cc2)c1=O` (stereo not given): the survival was 55% (inactive).

Consider `CC(Cc1ccccc1)N=C1NS(=O)(=O)c2ccccc21` (stereo not given), for which the survival was 81% (inactive).

Regarding `Cc1ccccc1NC(=O)c1c(NC(=O)c2ccncc2)sc2c1CCC(C(C)(C)C)C2` (stereo not given), the survival was 110% (inactive).

As to `C#CCn1c(C2CC(=O)N(c3ccc(OC)cc3)C2)nc2ccccc21` (stereo not given), the survival was 78% (inactive).

Regarding `CCOC(=O)N1CCC(NC(=O)c2cnn(-c3ccc(OC)cc3)c2C2CCN(C(=O)OC(C)(C)C)CC2)CC1`, the survival was 84% (inactive).

In the case of `Cc1ccc(NC(=O)Cc2ccc(-n3c(C)nc4cccnc43)cc2)c(Cl)c1`, the survival was 107% (inactive).

As for `Cc1oc2ccc(O)c(CN3CCN(Cc4ccccc4)CC3)c2c1C(=O)Nc1cccc(Cl)c1C`, the survival is 72% (inactive).

Regarding `CN(Cc1ccccc1)c1ncnc2c1nnn2C`, the survival was 72% (inactive).

For the molecule `CCOc1ccc(C(=O)Nc2nnc(SCc3cc(=O)c4cc(C)ccc4[nH]3)s2)cc1`, the survival is 91% (inactive).

For the molecule `COc1cccc(CNC(=O)C2CCCN(S(=O)(=O)c3ccc4c(ccn4C)c3)C2)c1OC` (stereo not given), the survival was 101% (inactive).

In the case of `COC(=O)c1ccccc1NC(=O)CSc1n[nH]c(CC(C)C)n1`, the survival was 47% (inactive).

For `COCCNc1ccc(-c2nc(-c3ccccn3)no2)cc1[N+](=O)[O-]`, the survival was 43% (active).

On to `COc1ccccc1NC(=O)c1cc2c(C)nn(-c3ccccc3)c2s1`, for which the survival was 0% (active).

Regarding `Cc1cc(C(=O)NCC(=O)O)c(C)o1`, the survival is 76% (inactive).

In the case of `CCN(c1ccccc1)S(=O)(=O)c1nnc(NC(=O)C2CCCCC2)s1`, the survival is 48% (active).

In the case of `COc1ccc(CNc2ccc(C)c(C)c2)c(OC)c1OC`, the survival is 93% (inactive).

Regarding `Cc1cccc(Cn2cc(S(=O)(=O)c3cccc(C)c3)c(=O)c3cc(F)c(N4CCOCC4)cc32)c1`, the survival is 76% (inactive).

For `O=C(NC1CCCC1)C(c1ccccc1)N(Cc1ccccc1F)C(=O)c1ccco1` (stereo not given), the survival is 102% (inactive).

Consider `CC1C(=O)OC(c2ccccc2)C(C)(C)C1=O` (stereo not given), for which the survival was 94% (inactive).

As to `CCOc1ccccc1CNC(=O)c1cc2oc3ccccc3c2n1CC`, the survival is 2% (active).

`Cc1ccc(S(=O)(=O)NNC(=S)NCC2CCCO2)cc1` (stereo not given): the survival was 69% (inactive).

On to `O=C(CN1CCN(Cc2ccccc2Cl)C1=O)NCCc1ccc(Cl)cc1`, for which the survival is 49% (inactive).

As to `CCOC(=O)c1ccccc1NC(=O)CN1CCCN(Cc2cc(C)ccc2C)S1(=O)=O`, the survival was 126% (inactive).

Take `CCOCCCn1c(SCC(=O)OCC)nc2c(sc3ccccc32)c1=O`: the survival was 124% (inactive).

Turning to `COc1ccc(NC(=O)Cn2cc(C(=O)C3CC3)c3ccccc32)cc1`, the survival was 88% (inactive).

As to `Cc1ccc(-c2nc3ncccn3c2Nc2ccc3c(c2)OCCO3)cc1`, the survival was 79% (inactive).

`Cn1c2ccccc2c2c(C(=O)N3CCN(c4cccc(C(F)(F)F)c4)CC3)cn(C3CCCCC3)c(=O)c21`: the survival was 88% (inactive).

As for `Cc1ccc(Cn2c(C(C)NC(=O)c3ccccc3)nc3ccccc32)cc1` (stereo not given), the survival was 90% (inactive).

Consider `COc1ccc(CCNC(=O)c2ccc3c(c2)OCO3)cc1`, for which the survival is 110% (inactive).

As to `Cc1ccc(NC(=O)CSc2nc(-c3ccc(F)cc3)cc(C(F)(F)F)c2C#N)cc1`, the survival was 63% (inactive).

For the molecule `CCc1ccc(C(=O)CSc2nc(-c3ccccc3)nc3c2CCCC3)cc1`, the survival is 60% (inactive).

As for `Cc1ccc(OCC(=O)Nc2ccc3c(c2)sc(=O)n3C)cc1`, the survival was 110% (inactive).

Take `CCOC(=O)C1CCN(C(=O)c2ccc3c(c2)sc2nc(-c4ccccc4)cn23)CC1`: the survival is 54% (active).

As for `O=S(=O)(Nc1ccc(-c2ccc(N3CCCC3)nn2)cc1)c1ccccc1Cl`, the survival is 66% (inactive).

Consider `Cc1ccc(S(=O)(=O)N(CC(=O)NCCSc2ccc(Cl)cc2)c2ccccc2C)cc1`, for which the survival was 58% (inactive).

Take `Clc1ccc(Nc2c(-c3ccccc3Cl)nc3ccc(Cl)cn23)cc1`: the survival was 45% (inactive).

Consider `COc1cccc(NC(=O)Cn2c(=O)n(CC(=O)NCCc3ccccc3)c(=O)c3sccc32)c1`, for which the survival was 45% (active).

As for `COc1ccccc1CNC(=O)c1ccc2c(c1)N(Cc1cccc(Cl)c1)C(=O)c1ccccc1S2(=O)=O`, the survival is 37% (active).

In the case of `CC(C(=O)O)N1C(=O)NC2NC(=O)NC21` (stereo not given), the survival was 54% (active).

`CCOC(=O)c1c(NC(=O)CCCOc2ccccc2C)sc2c1CCC(C)C2` (stereo not given): the survival is 16% (active).

With `COC(=O)c1ccc(NC(=O)CSc2ccc(-c3cccs3)nn2)cc1`, the survival is 85% (inactive).

Take `COc1ccccc1CNC(=O)CCNS(=O)(=O)c1ccc2c(c1)CCCC(=O)N2`: the survival was 60% (inactive).

Consider `Cc1nc(-c2ccc(Cl)cc2)sc1CCNC(=O)C(=O)Nc1ccccc1C#N`, for which the survival was 80% (inactive).

Turning to `COCCNC(=O)Cn1nc(-c2ccc(C)cc2)c2ccccc2c1=O`, the survival was 39% (active).

Take `COc1ccc(CCNC(=O)c2ccc(Cn3c(=O)c4ccccc4n(CC(=O)C(C)(C)C)c3=O)cc2)cc1OC`: the survival was 86% (inactive).

For `O=C(NC1CCCCCC1)c1ccc2c(c1)sc1nc(-c3ccc(F)cc3)cn12`, the survival is 85% (inactive).

On to `CCCCN(C)CCNC(=O)C1CCN(c2nc3ccc(CC)cc3s2)CC1`, for which the survival was 45% (inactive).

As to `CSc1ccc(CCNC(=O)c2ccc3c(c2)nc2n3CCCCC2)cc1`, the survival was 82% (inactive).

With `CCCOc1ccc(C2C(=O)N(C3CCCCCC3)CC(=O)N2CCC)cc1OC` (stereo not given), the survival was -4% (active).

Regarding `Cc1cccc(CSc2ccc3nnc(CCNS(=O)(=O)c4ccccc4)n3n2)c1`, the survival was 68% (inactive).

Turning to `COc1ccc(C(=O)Nc2ccc3oc(-c4cccnc4)nc3c2)cc1OC`, the survival is 62% (inactive).

`COc1ccc(Cn2ccc3nc(C)c(C(=O)NCc4ccc(OC)cc4OC)cc3c2=O)cc1`: the survival is 25% (active).
